According to PubChem BioAssay AID492992 (Johns Hopkins Ion Channel Center, 2010):
In all, about 4,900 compounds went through this assay and about 2,100 (43%) were called active.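 How the source made its calls: active means thallium signal inhibited by more than 5 SD of the compound-free buffer control wells, on both duplicate plates; inactive means the rest.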 So high a share suggests a set chosen from earlier hits. These entries were drawn from the full list.

Target: Potassium channel subfamily K member 9 (Homo sapiens) (UniProt Q9NPC2)
Experiment: KCNK9 potassium channel inhibitors, confirmation, HEK293 cells, thallium flux, duplicate (AID 492992);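 on inhibition: 0% = assay buffer control wells without compound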
Settings: FluxOR thallium flux fluorescence, at 10 µM; stronger effect = higher value

Chain of Potassium channel subfamily K member 9 (Homo sapiens) (Q9NPC2 whole entry, looked up): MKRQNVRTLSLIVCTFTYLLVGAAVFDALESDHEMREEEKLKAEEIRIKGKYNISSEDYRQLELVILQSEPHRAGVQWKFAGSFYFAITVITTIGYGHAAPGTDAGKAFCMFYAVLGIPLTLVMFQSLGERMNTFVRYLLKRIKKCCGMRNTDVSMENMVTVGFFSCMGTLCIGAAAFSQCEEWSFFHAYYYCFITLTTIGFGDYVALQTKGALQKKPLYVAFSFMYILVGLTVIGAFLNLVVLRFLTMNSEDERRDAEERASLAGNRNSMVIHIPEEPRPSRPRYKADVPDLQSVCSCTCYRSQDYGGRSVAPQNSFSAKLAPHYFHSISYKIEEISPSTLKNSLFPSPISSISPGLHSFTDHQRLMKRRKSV

Row | SMILES | inhibition
1 | CCOc1ccc(C(C)C)cc1S(=O)(=O)n1nc(C)cc1C | 33% (active)
2 | O=C(NNc1ccccc1Cl)C(O)(c1cccc(C(F)(F)F)c1)c1cccc(C(F)(F)F)c1 | 44% (active)
3 | COc1ccc(C(=O)C2CCCN(C(=O)c3cc(C)on3)C2)cc1F (centres undefined) | inactive
4 | CC(Oc1ccc2ccccc2c1)C(=O)NNC(=S)NC(=O)c1ccco1 (centres undefined) | inactive
5 | COCCNc1cc(-c2ccccc2)nc2cc(-c3cccc(F)c3)nn12 | 53.5% (active)
6 | O=C1/C(=C/c2ccc3c(c2)OCO3)CCC/C1=C\c1ccc2c(c1)OCO2 | inactive
7 | Cc1cccc(NC(=O)c2sc3nc4c(c(-c5ccco5)c3c2N)CCC4)c1 | 58.5% (active)
8 | CC1=NN(c2cccc(Cl)c2)C(=O)C12CC(C)=C(C)CS2 (centres undefined) | 45.5% (active)
9 | Cc1c(C(=O)Nc2ccccn2)oc2ccc(Br)cc12 | 36% (active)
10 | Cc1onc(-c2ccc(Cl)cc2)c1-c1ccnn1S(=O)(=O)c1ccc(Cl)cc1 | inactive
11 | O=C(COC(=O)/C(=C/c1cccs1)c1cccs1)NCc1ccccc1Cl | 29% (active)
12 | COc1cccc2cc(C(C)N(CCCN3CCOCC3)C(=O)Nc3ccc(Cl)cc3)oc12 (centres undefined) | 42.5% (active)
13 | CCOC(=O)c1c(NC(=O)CSc2cn(CC)c3ccccc23)sc2c1CCC2 | inactive
14 | Cn1nc(-c2ccccc2)c(CSc2cccc(Cl)c2)c1Cl | 34.5% (active)
15 | COc1ccc(/C=C2\CCc3ccccc3C2=O)c(OC)c1OC | inactive
16 | CCOC(=O)N/N=C/c1cn(Cc2ccccc2Cl)c2ccccc12 | inactive
17 | CCc1ccccc1NC(=O)/C(=C/c1ccccc1)c1ccccc1 | 37.5% (active)
18 | C/C(=N\NC(=S)Nc1ccc(C)cc1)c1cc2ccccc2o1 | inactive
19 | CCC1(C)Cc2c(sc3[nH]c(=S)n(Cc4ccccc4)c(=O)c23)CO1 (centres undefined) | inactive
20 | O=C(COC(=O)c1ccccc1)Nc1ccccc1Sc1ccccc1 | 35% (active)
21 | Cc1cc(Oc2ccc(Cl)cc2)nc(SCC(=O)c2ccccc2)n1 | 34% (active)
22 | CCCCCCCCCCOC(=O)Cn1c(COc2ccc(C)cc2)[n+](C)c2ccccc21 | 65% (active)
23 | O=C(CC(NC(=O)c1ccccc1)c1ccccc1)Nc1ccc(F)c(F)c1 (centres undefined) | inactive
24 | Cc1cc2ccccn2c1C(=O)c1cccc(F)c1 | inactive
25 | COc1ccc(OC)c(-c2csc(-c3cccs3)n2)c1 | inactive

Row | SMILES | inhibition
26 | CCCCn1ccnc1C(=O)c1cccc(S(=O)(=O)N2c3ccccc3CC2C)c1 (centres undefined) | 62% (active)
27 | Cc1ccc(CN2CCN(/N=C/c3ccco3)CC2)c(C)c1 | inactive
28 | FC(F)(F)c1cc(-c2ccco2)nc(NCc2ccc(Cl)cc2)n1 | inactive
29 | COc1cc(NC(=S)NCCSc2ccc(C)cc2)cc(OC)c1 | 27% (active)
30 | Cc1ccc(C(=O)c2c(NC(=O)c3ccncc3)sc3c2CCCC3)cc1 | inactive
31 | COc1ccc(-c2n[nH]c3c2CN(C(=O)c2ccc(F)cc2)CC3)cc1 | inactive
32 | CCN(CC)S(=O)(=O)c1ccc(N(C)Cc2ccc(C(F)(F)F)cc2)nc1 | inactive
33 | CN(C)S(=O)(=O)N1CCC(Oc2cccc(C(=O)NCCCC3CCCC3)c2)CC1 | 62% (active)
34 | O=C(Nc1cc(Cl)cc(Cl)c1)C(NCCCO)c1ccccc1 (centres undefined) | inactive
35 | Cc1ccc(C(=O)c2c(NC(=O)c3ccccc3)sc(C)c2C)cc1 | inactive
36 | COC(C(=O)Nc1ccc(S(=O)(=O)Nc2ccc(C)c(C)c2)cc1)c1ccccc1 (centres undefined) | inactive
37 | Cc1cc(Cl)ccc1C(=O)C1CCCN(C(=O)CCN2CCCO2)C1 (centres undefined) | inactive
38 | CCOc1ccccc1NC(=O)C12CC3CC(C1)CC(c1ccc(C)cc1)(C3)C2 | inactive
39 | Cc1cc2ccccn2c1C(=O)c1cccc(S(=O)(=O)N2CCOCC2)c1 | inactive
40 | Cc1nc(N2CCN(c3ccccn3)CC2)c2c(C)c(C(=O)Nc3ccc(F)c(Cl)c3)sc2n1 | 48.5% (active)
41 | COc1cc(C2CC(=O)N3CN(Cc4ccccc4)CSC3=C2C#N)ccc1OCc1ccccc1 (centres undefined) | inactive
42 | COc1ccc(C2Nc3ccccc3C(=O)N2Cc2ccccc2)cc1Cn1nnc2ccccc21 (centres undefined) | inactive
43 | Cc1nn(CC(=O)Nc2nc3ccccc3s2)c(C)c1[N+](=O)[O-] | 48% (active)
44 | Cc1ccc(C2=NN(C)c3nc4ccccc4n3C2)cc1 | inactive
45 | CCCCCn1c(=O)c(C(=O)OCC)c(Cl)c2ccccc21 | 45.5% (active)
46 | Oc1ccc(/C=N/Nc2nc(-c3ccccc3F)nc3ccccc23)c(O)c1 | inactive
47 | CC(C)CC(COCc1ccc(Cl)cc1)N1CCN(C(=O)c2ccc(C(F)(F)F)cc2)CCC1=O (centres undefined) | 39.5% (active)
48 | CC(C)C(=O)Nc1cccc(NC(=S)NC(=O)C(c2ccccc2)c2ccccc2)c1 | 52% (active)
49 | CCN(C(=O)COc1ccc(C(=O)c2ccccc2)cc1)c1ccccc1 | 40% (active)
